Assay results taken from PubChem BioAssay AID2557 (NMMLSC, 2010).
Where “and” joins values, the source holds several entries; their conditions need not be identical. Equal values may be shown once. The whole screen tested about 330,000 compounds, of which about 650 (0.2%) were called active. Cut-off read from the data, not from the text of the source: active = inhibition above about 50%; inactive = the rest. Many of the other results were omitted from the sample, so actives are more common in it than they were.

molecular target: Integrin alpha-4 (Homo sapiens) (UniProt P13612); experiment: inhibition in human VLA-4 binding assay, primary screen, VLA-4 allosteric modulator project, MLPCN library, flow cytometry, VLA-4 expressing cells (AID 2557); conditions: ligand binding flow cytometry, stronger effect = higher value, about 7 µM as worked out from the volumes in the protocol
Sequence (P13612 whole entry, looked up): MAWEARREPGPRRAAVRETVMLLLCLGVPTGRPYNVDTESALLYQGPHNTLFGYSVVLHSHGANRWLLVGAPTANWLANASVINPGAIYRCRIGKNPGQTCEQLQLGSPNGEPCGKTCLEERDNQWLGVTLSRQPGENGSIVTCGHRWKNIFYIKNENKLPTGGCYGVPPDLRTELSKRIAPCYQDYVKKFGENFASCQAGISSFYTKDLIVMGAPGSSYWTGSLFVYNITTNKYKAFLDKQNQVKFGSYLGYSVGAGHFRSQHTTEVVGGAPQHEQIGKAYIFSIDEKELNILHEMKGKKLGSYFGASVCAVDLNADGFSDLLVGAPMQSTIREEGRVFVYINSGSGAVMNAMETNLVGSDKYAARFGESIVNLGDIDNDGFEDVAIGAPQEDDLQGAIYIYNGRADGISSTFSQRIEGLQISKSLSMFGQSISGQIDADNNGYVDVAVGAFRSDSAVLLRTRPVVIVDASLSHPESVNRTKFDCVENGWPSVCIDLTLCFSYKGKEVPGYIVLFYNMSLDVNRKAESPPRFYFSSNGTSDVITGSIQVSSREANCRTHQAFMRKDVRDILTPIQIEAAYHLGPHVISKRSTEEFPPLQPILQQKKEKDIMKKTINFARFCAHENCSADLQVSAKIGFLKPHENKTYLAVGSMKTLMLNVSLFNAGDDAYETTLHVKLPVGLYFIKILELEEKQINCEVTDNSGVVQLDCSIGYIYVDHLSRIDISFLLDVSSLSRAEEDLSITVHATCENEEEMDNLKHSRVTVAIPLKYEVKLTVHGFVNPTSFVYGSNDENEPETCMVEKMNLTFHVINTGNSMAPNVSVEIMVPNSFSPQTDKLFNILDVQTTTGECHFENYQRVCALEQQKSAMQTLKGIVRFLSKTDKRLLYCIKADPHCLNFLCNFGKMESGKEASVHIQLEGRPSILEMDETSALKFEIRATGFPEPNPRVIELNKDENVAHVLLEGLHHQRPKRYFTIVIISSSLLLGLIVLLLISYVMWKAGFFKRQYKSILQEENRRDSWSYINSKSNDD

SMILES	inhibition
C=CCN1C(=O)C2(C(C(=O)OCC)=C(N)Oc3c2c(=O)oc2ccccc32)c2ccccc21 (stereo not given)	59.3% (active)
Cn1c(O)c(C(=Nc2ccc(F)cc2)c2ccccc2)c(=O)n(C)c1=O	5.63% (inactive)
C=CCn1c(O)c(/C=N/N2CCOCC2)c(=O)[nH]c1=S	7.33% (inactive)
Cc1nc2ccccc2c(=O)n1-c1ccc(Cl)cc1Cl	24.4% (inactive)
CCOC(=O)CC1=C(C(=O)OCC)C2(C(=O)N1)C(C(=O)OC)=C(N)Oc1ccccc12 (stereo not given)	-7.95% (inactive)
CN(C)C(=O)Oc1cc(OC(=O)N(C)C)cc(C(O)CNC(C)(C)C)c1 (stereo not given)	-22.5% (inactive) and -5.62% (inactive)
O=c1c2ccccc2nc(-c2ccc(Cl)cc2Cl)n1-c1ccncc1	62.6% (active)
CCOC(=O)C1=C(C)OC(N)=C(C(=O)OC)C12C(=O)Nc1ccc(Br)cc12 (stereo not given)	15.8% (inactive)
CCc1nnc(NS(=O)(=O)c2ccc(N=Cc3c(O)n(-c4ccccc4)c(=O)[nH]c3=O)cc2)s1	-0.39% (inactive)
COc1ccc(-n2c(-c3ccccc3)nc3ccccc3c2=O)cc1	-3.5% (inactive)
